Compound activity (PubChem BioAssay)
This is one part of a sample in which hits are shown more often than they occur.
14-3-3g Raf – modulators of 14-3-3 gamma protein binding, primary screen, biochemical, fluorescence polarization. FP, 14-3-3gamma / TMR-pS259-Raf peptide binding. AID 422, 2006. inhibition, % at 40 µM. hit rate 0.19% among 160,000; in the data active means inhibition above about 30%;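 further: 0% = protein plus tracer without compound and 100% = blank with tracer alone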
Target sequence (P61981 whole entry, looked up): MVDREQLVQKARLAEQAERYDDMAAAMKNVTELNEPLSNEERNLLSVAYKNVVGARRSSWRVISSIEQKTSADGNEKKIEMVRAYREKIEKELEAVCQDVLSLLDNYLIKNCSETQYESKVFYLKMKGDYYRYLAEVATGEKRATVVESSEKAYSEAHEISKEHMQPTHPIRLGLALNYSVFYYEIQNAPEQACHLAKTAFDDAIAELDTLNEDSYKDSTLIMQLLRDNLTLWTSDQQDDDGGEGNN
* marks the source's active call; other numbers are inactive results; + = active, no number; ! = repeats disagree.

SMILES | 14-3-3g Raf
CCOC(=O)c1sc(NC(=O)c2ccccc2C)c(C(=O)OCC)c1C | -5.8
N#Cc1c(/N=C/c2ccco2)sc2c1CCCCC2 | -6.6
COc1cccc(CNC(=O)CCS(=O)(=O)c2ccc3c(c2)CC(C)N3C(C)=O)c1 (stereo not drawn) | -0.3
Cc1ccc(C)c(Nc2ccc([N+](=O)[O-])c3nonc23)c1 | 34.3*
COc1ccc(CNC(=O)Cn2cc3c(n2)CCCCC3)cc1 | 2.2
O=C(C1CCC1)N1CCc2cc(S(=O)(=O)NCCN3CCCC3)ccc21 | -0.8
Cc1ccc(N2C(=O)c3cccc4c(Cl)ccc(c34)C2=O)cc1 | -34.9
COc1ccccc1C1/C(=C(\O)c2ccc(Cl)cc2)C(=O)C(=O)N1CCCn1ccnc1 (stereo not drawn) | 6.1
O=C(O)CCN1C(=O)C(=O)c2ccccc21 | -8.4
Cn1c(=O)[nH]c(=O)c2c1nc(SCc1ccccc1)n2CCc1ccccc1 | -7.5
Cc1ccc(S(=O)(=O)Nc2ccccc2C(=O)Nc2sc3c(c2C#N)CC(C)CC3)cc1 (stereo not drawn) | -18.2
O=C(Nc1cccnc1)c1cccnc1 | 0.5
COc1ccc2ccccc2c1C1N=C(SCc2ccc(F)cc2)NC(C)=C1C(C)=O (stereo not drawn) | 0.8
Cc1ccc(C2C=C(c3cccs3)Nc3nnnn32)cc1 (stereo not drawn) | 37.3*
Cc1ccc(C2=CC(c3ccc(C)cc3)n3nnnc3N2)cc1 (stereo not drawn) | 1.3
Nc1ccc2c3c(cccc13)C(=O)N(c1ccccc1)C2=O | 86.8*
CCOC(=O)Cc1c(C)nc2c(C#N)cnn2c1C | -3.9
CC(=O)c1c2c3c(cccc3n(C)c1=O)C(=O)c1ccccc1-2 | 31.7*
C=CCn1c(SCC(=O)Nc2ccc(OC)cc2)nnc1-c1ccc2[nH]c(C)c(C)c2c1 | 1.8
COCCOC(=O)C1=C(C)NC2=C(C(=O)CC(c3ccc(OC)c(OC)c3)C2)C1c1cccc(C)c1 (stereo not drawn) | -10.4
COc1cccc2c1C(=O)c1c(O)c3c(c(O)c1C2=O)C[C@@](O)(C(=O)CO)C[C@@H]3O[C@H]1C[C@H](N)[C@H](O)[C@H](C)O1 | 57.3*
COc1ccc(N2CCN(CCNC(=O)c3cccn4c(=O)c5cc6ccccc6cc5nc34)CC2)cc1 | 178.9*
Cc1nc2cc(C(=O)O)ccc2n1-c1ccccc1 | -2.8
CCOCCCNC(=O)c1cnn2c(C)c(Cc3cccc(Cl)c3)c(C)nc12 | -8.5
CCSc1nnc2c(n1)OC(c1ccc(N(CC)CC)cc1)Nc1ccccc1-2 (stereo not drawn) | 38.9*
SMILES | 14-3-3g Raf
COc1ccc(NC(=O)C2c3ccccc3C(=O)N3CCc4cc(OC)c(OC)cc4C23)cc1Cl (stereo not drawn) | -11.4
CC(=O)c1c(C)[nH]c(C(=O)NCCc2ccc(S(N)(=O)=O)cc2)c1C | -5.7
CC(=O)c1c2c3c(c(Br)ccc3n(C)c1=O)C(=O)c1ccccc1-2 | -1.3
CC(=O)c1ccc(N2C(=O)c3cccc(Cl)c3C2=O)cc1 | -6.3
CCCSc1nnc2c(n1)OC(c1ccsc1)Nc1ccccc1-2 (stereo not drawn) | 63.8*
O=c1[nH]cnc2c1[nH]c1ccccc12 | -17.0
CC(=O)c1ccc(-c2ccc(I)cc2)cc1 | 2.3
O=C1c2cccc3c([N+](=O)[O-])ccc(c23)C(=O)N1c1ccccc1 | 4.2
CC1CCC2C(=O)N(c3ccc(N(C)C4CCCCC4)c([N+](=O)[O-])c3)C(=O)C2C1 (stereo not drawn) | -1.4
O=C(c1ccc2c(=O)n(CCc3ccccc3)c(=S)[nH]c2c1)N1CCCCC1 | 5.9
Cc1ccc2cc3cc(C(=O)N4CCN(c5ccc(F)cc5)CC4)oc3nc2c1 | 67.0*
CCSc1nnc2c(n1)OC(c1ccccc1C)Nc1ccccc1-2 (stereo not drawn) | 41.0*
CCCCSc1nnc2c(n1)OC1(CCCC1)Nc1ccccc1-2 | 116.9*
O=C(CSc1nc2c(cnn2-c2ccccc2)c(=O)[nH]1)Nc1ccc(Br)cc1 | -4.5
COc1ccc2[nH]c3ccc([N+](=O)[O-])cc3c(=O)c2c1 | -15.7
Cc1ccc2cc3cc(C(=O)N4CCN(c5ccc([N+](=O)[O-])cc5)CC4)oc3nc2c1 | -13.2
Cc1c(NS(=O)(=O)c2ccccc2)cc(C(C)C)c(O)c1S(=O)(=O)c1ccccc1 | -2.8
CCOc1cccc(C2Nc3ccccc3-c3nnc(SC)nc3O2)c1OC (stereo not drawn) | -1.1
CCCSc1nnc2c(n1)OC(c1ccccc1Cl)Nc1ccccc1-2 (stereo not drawn) | 33.4*
Cc1ccc(NC(=O)c2c(C)nc3sc(C(=O)NCc4ccccc4)c(N)c3c2-c2cccnc2)c(C)c1 | -12.5
O=C(NC1CCCCCC1)c1ccc(CNS(=O)(=O)c2ccc(F)cc2)cc1 | 1.5
CCOc1ccc(/C(O)=C2\C(=O)C(=O)N(CCN(C)C)C2c2ccc(F)cc2)cc1C (stereo not drawn) | -0.2
Cc1ccc(CNC(=O)CCNC(=O)c2ccc(Br)o2)cc1 | -3.6
O=C(Nc1ccc(O)c(-c2nc3ccccc3s2)c1)c1ccc(C(=O)c2ccccc2)cc1 | -32.1
C=CCSc1nnc2c(n1)OC(c1cccc(O)c1)Nc1ccccc1-2 (stereo not drawn) | -5.2
SMILES | 14-3-3g Raf
COc1ccc(OC)c(NC(=O)CCN2CCCCC2)c1 | 2.5
CN1C(=O)c2cccc(NCCCCN3C(=O)c4ccccc4C3=O)c2C1=O | -0.5
CCOc1cccc2c1OC(c1ccc(SC)cc1)N1N=C(c3cccs3)CC21 (stereo not drawn) | -7.5
COc1ccc(OCc2nc3ccccc3n2CC(=O)N(c2ccccc2)C(C)C)cc1 | -3.4
Cc1ccccc1Nc1ccc2noc3c2c1C(=O)c1ccccc1-3 | -223.1
COc1ccc(C2NC(=O)NC(C)=C2C(=O)OCCSC)cc1 (stereo not drawn) | -13.1
CC1CC(C)CN(S(=O)(=O)c2ccc(C(=O)Nc3nc4ccc(Cl)cc4s3)cc2)C1 (stereo not drawn) | -2.6
CCOC(=O)c1ccc(NC2=CC(=NS(=O)(=O)c3ccc(OC)cc3)c3ccccc3C2=O)cc1 | 81.7*
Oc1ccc2ccccc2c1C=Nc1cccn2cc(-c3ccccc3)nc12 | 92.8*
CC(=O)Nc1cc(C(C)C)c(C(C)C)cc1C(C)C | 13.1
O=C(COC(=O)c1ccc(Cl)c([N+](=O)[O-])c1)c1ccc(Cl)cc1 | 11.1
CCSc1nnc2c(n1)OC(c1cc3c(cc1Cl)OCO3)Nc1ccccc1-2 (stereo not drawn) | 21.2
Cc1ccccc1-n1nc2c(c1NC(=O)C1CCCCC1)CSC2 | -4.2
Brc1ccc2[nH]cc(-c3nnc4ccc5ccccc5n34)c2c1 | -3.5
O=C(NCCN1CCOCC1)c1cccn2c(=O)c3cc4ccccc4cc3nc12 | -9.5
CN1CCc2c(sc(/N=C/c3cccs3)c2C(N)=O)C1 | -37.5
COc1cccc2c1C(=O)c1c(O)c3c(c(O)c1C2=O)C[C@@](O)(C(C)=O)C[C@@H]3O[C@H]1C[C@H](N)[C@H](O)[C@H](C)O1 | -3.9
Oc1ccc2ccccc2c1/C=N/n1cnnc1 | -8.4
CC(=O)Nc1cc(C(=O)NC2CC2)ccc1Sc1ccc(F)cc1 | -3.6
CC(C)(C)n1cnc2cc(NCc3ccccn3)ccc21 | 31.6*
Cc1ccc(C2/C(=C(\O)c3ccc(F)cc3)C(=O)C(=O)N2CCN2CCOCC2)o1 (stereo not drawn) | -7.0
O=C(c1nn2c(C(F)(F)F)cc(-c3cccs3)nc2c1Cl)N1CCN(Cc2ccccc2)CC1 | -8.6
O=C(O)c1cc(N2C(=O)c3ccc([N+](=O)[O-])c4c([N+](=O)[O-])ccc(c34)C2=O)ccc1O | -32.4
CCCc1n(CC(O)COc2ccc(C(C)C)cc2)c2ccccc2[n+]1C (stereo not drawn) | -3.9
COc1ccc(NC(=O)C2(C)CC3c4ccccc4C2c2ccccc23)cc1 (stereo not drawn) | 55.3*
